Where “and” joins values, the source holds several entries; their conditions need not be identical. Identical values can stand only once. About 79,000 compounds went through this panel and 15% of them were active in at least one assay; those are over-represented in the sample as a whole. Rule as the data show it: active = growth inhibition above about 70%; inactive = the rest.
How the values were obtained:
[1] = NCI Yeast Anticancer Drug Screen. Data for the rad50 strain (AID 155);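 also: 0% = growth of vehicle-only cultures of the same strain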; conditions: S. cerevisiae rad50 strain growth inhibition; at 50.0 µM; hits give high values
Outline: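 Growth of the mutant yeast was measured after compound exposure and referenced to vehicle-treated cultures.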

[2] = NCI Yeast Anticancer Drug Screen. Data for the mec2-1 strain (AID 157); conditions: S. cerevisiae mec2-1 strain, at 50.0 µM, hits give high values
Outline: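 Readout is yeast growth inhibition, normalised to vehicle-treated controls, in the mec2-1 strain exposed to compound.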

[3] = NCI Yeast Anticancer Drug Screen. Data for the sgs1 mgt1 strain (AID 161);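 also: 0% = growth of cultures given vehicle only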; conditions: S. cerevisiae sgs1 mgt1 strain, at 50.0 µM, hits give high values
Outline: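 Yeast cells carrying a defined DNA-repair defect were exposed to test compounds. Growth inhibition was measured relative to vehicle-treated controls.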

[4] = NCI Yeast Anticancer Drug Screen. Data for the cln2 rad14 strain (AID 165);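 also: 0% = growth equal to vehicle treated cultures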; conditions: S. cerevisiae cln2 rad14 strain, at 50.0 µM, hits give high values
Outline: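 Relative to vehicle controls, growth inhibition of compound-treated cln2 rad14 yeast was recorded.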

[5] = NCI Yeast Anticancer Drug Screen. Data for the bub3 strain (AID 167); conditions: S. cerevisiae bub3 mutant strain, at 50.0 µM, hits give high values
Outline: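 Whole-cell yeast assay. The mutant strain was incubated with compounds, and growth inhibition was determined by comparison with vehicle-treated cells.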

[6] = NCI Yeast Anticancer Drug Screen. Data for the mlh1 rad18 strain (AID 175); conditions: S. cerevisiae mlh1 rad18 strain growth inhibition; at 50.0 µM; hits give high values
Outline: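 Test agents were incubated with a yeast strain of defined genotype (DNA damage repair defect). Inhibition of growth was derived by comparison with vehicle-exposed cultures.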

Measured: growth inhibition

NC(CNC(=O)CBr)C(=O)O (configuration not stated)
inactive: [1] 6.9% | [2] 18.1% | [3] -3.25% | [4] 8.9% | [5] -4.1% | [6] -35.2%

O=C1C[C@@H]2OCC=C3C[N+]4([O-])CC[C@]56c7ccccc7N1[C@H]5[C@H]2[C@H]3C[C@@H]64 (some centres not stated)
inactive: [1] -4.85% and -6.5% | [2] -7.75% and -6.3% | [3] 2.05% | [4] 0.9% | [5] 25.4% | [6] -3.15% and -3.7%

O=C(C(Cl)Cl)N1CCCCC1
inactive: [1] -5.2% | [2] -0.3% | [3] -5.5% | [4] 4.65% | [5] 0% | [6] 39.9%

C[C@]12CCNC(=O)C=C1CC[C@@H]1C2CC[C@@]2(C)C1CC[C@@H]2OC(=O)COc1ccc(N(CCCl)CCCl)cc1 (some centres not stated)
inactive: [1] 24.4% | [2] 25.1% | [3] 21.6% | [4] 60% | [5] 35.8% | [6] -26.1%

O=C(c1ccc([N+](=O)[O-])cc1)C1NC1c1ccccc1 (configuration not stated)
inactive: [1] -24.2% | [2] -16.6% | [3] 24% | [4] -2.65% | [5] 22.3% | [6] -15.7%

CN(Cc1ccccc1)CC(O)c1ccccc1Cl (configuration not stated)
inactive: [1] -0.75% | [2] -2.7% | [3] 21.4% | [4] -28.2% | [5] 13.3% | [6] 25.1%

CN(C)P(N)(=S)N(C)C
inactive: [1] -2.75% | [2] -9.15% | [3] -1.3% | [4] -15.8% | [5] -22.6% | [6] -7.05%

O=C1C(C(Nc2ccccc2)c2ccccc2)=C([O-])c2ccccc21.O=C1C(C(Nc2ccccc2)c2ccccc2)=C([O-])c2ccccc21.[Cu+2] (configuration not stated)
inactive: [1] -12% | [2] -1.5% | [3] -10.2% | [4] 10.5% | [5] 4.75% | [6] -0.65%

Cc1c([N+](=O)[O-])cc2c(c1[N+](=O)[O-])C(C)(C)CC2(C)C
inactive: [1] -18.9% | [2] -22.5% | [3] -9.2% | [4] 10.4% | [5] 14.8% | [6] -6.3%

O=C(N/N=C/c1cc(Br)cc(Br)c1[O-])c1ccccc1O.O=C(N/N=C/c1cc(Br)cc(Br)c1[O-])c1ccccc1O.[Fe+2]
inactive: [1] 20.4% | [2] 21.7% | [3] 52% | [4] -34.8% | [5] 34.4% | [6] 43.8%

ClCc1ccc2ccccc2n1
inactive: [1] 19.1% and 11.7% | [2] -8.8% and -0.5% | [3] -3.8% and 8.5% | [4] 7.55% and 3.35% | [5] -17.6% and -7.65% | [6] 9.75% and 4.55%

O=P(Nc1ccc(Cl)cc1)(Oc1ccccc1)N(CCCl)CCCl (configuration not stated)
inactive: [1] 3.75% | [2] -1.55% | [3] -6.75% | [4] -9.4% | [5] -7.95% | [6] 0.9%

O=C(O)C(O)C(O)C(O)C(O)C(O)C(O)CO.[Cd] (configuration not stated)
inactive: [1] 29.4% and 27.9% | [2] 15.2% and 26.5% | [3] 20.2% and 20.4% | [4] 19.4% and 28.7% | [5] 4.6% and -7.8% | [6] -1.55% and 0.55%

[C-]#[O+].[C-]#[O+].[Ni].c1ccc([PH+](CC[PH+](c2ccccc2)c2ccccc2)CC[PH+](c2ccccc2)c2ccccc2)cc1
inactive: [1] -23.4% | [2] 0.4% | [3] -22.4% | [4] 3.75% | [5] 7.6% | [6] -10.2%

CC(C)C(=O)[O-].CC(C)C(=O)[O-].N.N.N.N.[Co+3].[O-][Cl+3]([O-])([O-])[O-]
inactive: [1] -17.1% and -29.1% | [2] 4% and 16.6% | [3] -54% and -56.5% | [4] 9.9% and 23.4% | [5] -6.75% and -12.6% | [6] -11.2% and -8.35%

CC1(C)CC(N)C(=O)c2ccccc21 (configuration not stated)
inactive: [1] 7.25% | [2] -20.6% | [3] -5.6% | [4] 14.2% | [5] -4.4% | [6] 29%

O=C(O)CN(CCN(CC(=O)O)CC(=O)O)CC(=O)O.[Cl][Pd][Cl]
inactive: [1] 41.7% | [2] 51.5% | [3] 48.2% | [4] 21.7% | [5] 44.6% | [6] 62%

From PubChem BioAssay (NCI)
